HT1080 IDH1KD tx: toxicity to HT-1080 IDH1 knockdown cells (counter line) | HT-1080 IDH1 knockdown viability, ATP luminescence, 48 h | Potency, µM (top dose mostly 46.1 µM), most hits filed as cytotoxic | 360,000 compounds, 2% hits | AID 686971
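Using the IDH1-knockdown HT-1080 line run in the same batch and compound series as the NT line, viability after 48 h at 37 °C was determined by CellTiter-Glo luminescence and expressed as % activity.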
MCF10A rereplic: induces DNA re-replication in MCF 10a normal breast cells; MCF 10A DNA re-replication, Hoechst nuclear intensity, 48 h; Potency, µM (doses to about 46.1 µM), usual class: activators; 350,000 compounds, 2.9% hits; note: nearly all actives have a fitted effect of over 50% in size
SW480 rerep: inducers of DNA re-replication in SW480 colon cancer cells; 340,000 compounds, 1.8% hits; SW480 DNA re-replication, Hoechst DNA content imaging, 48 h; Potency, µM (doses to about 46.1 µM), usual class: activators; AID 624297; note: nearly all actives have a fitted effect of over 55% in size
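SW480 cells exposed to compounds for 48 hr at 37 C, 5% CO2, then Hoechst-stained 40 min. Nuclear DNA content imaged by fluorescence scanning (405 nm excitation, 500-530 nm emission); re-replication scored as increased high-intensity nuclei.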
HT1080-NT tox: kills 2HG-producing HT-1080-NT fibrosarcoma cells; AID 686970; 360,000 compounds, 1.6% hits; Potency, µM (highest dose often 46.1 µM), hits mostly cytotoxic; HT-1080-NT fibrosarcoma viability, CellTiter-Glo ATP luminescence, 48 h;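 note: NT is the 2HG producing partner of a matched IDH1 knockdown line; nearly all actives have a fitted effect of over 55% in size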
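Read-out is CellTiter-Glo luminescence after 10 minutes at room temperature, following 48 hours' compound treatment of HT-1080-NT cells (750 cells/well, RPMI, 5% FBS, 37 degrees C).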
KB-V1 MDR tox: kills drug-selected multidrug resistant KB-V1 cells | AID 1347076 | KB-V1 MDR cells viability, CellTiter-Glo, 72 h | Potency, µM (top dose mostly 46.1 µM), hits mostly cytotoxic | 400,000 compounds, 3.4% hits; note: nearly all actives have a fitted effect of over 60% in size
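Compound-treated KB-V1 multidrug-resistant cells, 72 h, 37 degrees C; viability by CellTiter-Glo. Fitted qHTS curves give the values.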
KB-3-1 tox: KB-3-1 parental cell cytotoxicity; KB-3-1 viability, CellTiter-Glo ATP luminescence, 72 h; Potency, µM (top dose mostly 46.1 µM), hits mostly cytotoxic; 400,000 compounds, 1.4% hits; AID 1347075; note: nearly all actives have a fitted effect of over 60% in size
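Cytotoxicity measured as CellTiter-Glo luminescence after 72 h at 37 C. Compound titrations were pinned onto drug-naive KB-3-1 parental adenocarcinoma cells grown in DMEM with 10% FBS, and normalized data fitted to concentration-response curves.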
Each line names hits and unclear results; the compound was inactive in the other large screens. The list is not random: actives were taken first. Their share in the collection is about 7.9%. Calls come from the whole dose curve; as a rule, active = well fitted curve in the direction sought with a large enough effect; inconclusive = small, poorly fitted or top-dose-only effect, or another doubt; inactive = no such curve, though single readings can be large; an effect the other way counts as inactive or inconclusive.

O=C(N/N=C/c1ccccc1[N+](=O)[O-])c1ccc(CN2CCOCC2)cc1	none
COC(=O)N/N=C/c1cccc([N+](=O)[O-])c1	none
CCC[C@H]1COCCS(=O)(=O)N1Cc1cccc(F)c1	none (no result: HT1080 IDH1KD tx, MCF10A rereplic, SW480 rerep, HT1080-NT tox)
CC(C)=NNC(=O)c1c(O)c2ccccc2[nH]c1=O	MCF10A rereplic 9.2µM, HT1080-NT tox inconclusive
Cc1nn(Cc2cccc(F)c2)c(C)c1NC(=O)c1c([N+](=O)[O-])c(C)nn1C	none
CCCCCC(=O)N1CCCC(c2nc(-c3ccc(OC)cc3)no2)C1 (configuration not stated)	MCF10A rereplic inconclusive, KB-V1 MDR tox inconclusive, KB-3-1 tox inconclusive
CSCCC(NC(=O)c1ccccc1)C(=O)N1CC(C)OC(C)C1 (configuration not stated)	none
COc1ccc(N(C(C)C(=O)N/N=C/c2ccc(OCC(C)C)cc2)S(C)(=O)=O)cc1 (configuration not stated)	SW480 rerep 4.11µM, KB-V1 MDR tox inconclusive
CCOC(=O)C1=C(N)n2c(s/c(=C\c3cccnc3)c2=O)=C(C#N)C1c1cccnc1 (configuration not stated)	none
Cc1nc(NC(=O)c2ccco2)sc1C(=O)Nc1ccc(Br)cc1	MCF10A rereplic 23.1µM, KB-3-1 tox inconclusive (no result: HT1080 IDH1KD tx, HT1080-NT tox)
CN(C)c1ccc(NC(=O)CN2C(=O)c3ccccc3Sc3ccc(C(=O)N4CCCC4)cc32)cc1	none (no result: HT1080 IDH1KD tx, MCF10A rereplic, SW480 rerep, HT1080-NT tox)
COc1ccc(C(=O)Cn2nc(CNc3ccc(Br)cc3)[n+]3c2CCCCC3)cc1	HT1080 IDH1KD tx inconclusive, MCF10A rereplic inconclusive, HT1080-NT tox inconclusive, KB-3-1 tox 20.6µM
Clc1nnc2ccc(-c3ccccc3)nn12	KB-V1 MDR tox 16.4µM, KB-3-1 tox 23.1µM
Cc1ccc(S(=O)(=O)Nc2cccc(-c3cn4ccsc4n3)c2)cc1	HT1080 IDH1KD tx inconclusive, MCF10A rereplic 13µM, SW480 rerep inconclusive, HT1080-NT tox inconclusive, KB-V1 MDR tox 23µM, KB-3-1 tox inconclusive
CC1(C)CC2CC(C)(CN2C(=O)COC(=O)c2cccc([N+](=O)[O-])c2)C1 (configuration not stated)	KB-V1 MDR tox inconclusive
Cc1cc(C)n(-c2nc(NC(C)(C)C)nc(NC(C)(C)C)n2)n1	none
CCOC(=O)C1CCN(C(=S)Nc2cccc(C)c2)CC1	none
CCNc1nc(N2CCCN(C)CC2)nc2cc(OC)c(OC)cc12	none (no result: MCF10A rereplic, SW480 rerep, KB-V1 MDR tox, KB-3-1 tox)
COc1ccc(CCN(C)c2ccc(S(=O)(=O)N3CCCC3)cc2[N+](=O)[O-])cc1OC	MCF10A rereplic inconclusive, KB-V1 MDR tox 2.6µM, KB-3-1 tox inconclusive
O=[N+]([O-])c1ccc(N/N=C/c2c[nH]c3ccccc23)cc1	HT1080 IDH1KD tx inconclusive, MCF10A rereplic inconclusive, SW480 rerep inconclusive, KB-V1 MDR tox inconclusive, KB-3-1 tox inconclusive
O=C(COC(=O)c1cc(S(=O)(=O)N2CCCCC2)ccc1N1CCOCC1)c1ccc(Cl)cc1	SW480 rerep 6.5µM
O=C(CCNC(=O)c1ccccc1)NNC(=O)c1ccc(F)cc1	none
Cc1nc2ccc(NC(=O)CSc3ccccc3)cc2s1	none
CN1CCN(C2=Cc3ccc(Cl)cc3Sc3ccc(F)cc32)CC1	HT1080 IDH1KD tx inconclusive, MCF10A rereplic inconclusive, SW480 rerep 3.98µM, HT1080-NT tox inconclusive, KB-V1 MDR tox inconclusive
Cc1ccc(C)c(OCCC(=O)OCC(=O)NCCNC(=O)COC(=O)CCOc2cc(C)ccc2C)c1	none
CC(Oc1cc(F)ccc1[N+](=O)[O-])C(=O)Nc1ccc(S(=O)(=O)N2CCCC2)cc1 (configuration not stated)	MCF10A rereplic 20.6µM, SW480 rerep 16.4µM, KB-V1 MDR tox inconclusive
Cn1c(CCC(=O)Nc2cc(S(C)(=O)=O)ccc2Cl)nc2cc(S(=O)(=O)N3CCOCC3)ccc21	none
COc1ccc(OC)c(NC(=O)c2cccc(Cn3cc(Br)c([N+](=O)[O-])n3)c2)c1	KB-V1 MDR tox 4.6µM, KB-3-1 tox inconclusive
COc1ccc(-n2ccnc(SCC(=O)NCc3ccccc3Cl)c2=O)cc1	none
Cc1sc2nc3ccc(N4CCCCC4)nn3c(=O)c2c1C	KB-V1 MDR tox 9.2µM
CCCC(=O)N1CCN(c2nc3ccc(Br)cc3s2)CC1	HT1080 IDH1KD tx inconclusive, MCF10A rereplic inconclusive, HT1080-NT tox inconclusive, KB-3-1 tox inconclusive
Cc1[nH]c2ccc(C(=O)N3CCCC3)cc2c1C	KB-V1 MDR tox inconclusive
O=C1CC(c2cccc(Cl)c2)c2cc3c(cc2N1)CCC3 (configuration not stated)	HT1080 IDH1KD tx inconclusive, HT1080-NT tox 7.1µM, KB-V1 MDR tox 8.2µM
O=C(CCCN1C(=O)/C(=C/c2cccs2)SC1=S)Nc1cccnc1	none
CC(C)C[C@@H]1COc2cc(N3CC[C@H](O)C3)ccc2S(=O)(=O)N1	none (no result: MCF10A rereplic, SW480 rerep)
O=C(COC(=O)c1ccc(F)c(S(=O)(=O)N2CCOCC2)c1)Nc1ccc(Cl)cn1	none (no result: MCF10A rereplic, SW480 rerep)
Cc1cccc(C)c1Nc1c(-c2ccc(N3CCOCC3)cc2)nc2cnccn12	MCF10A rereplic 23.1µM, SW480 rerep inconclusive
CCN(CC)C(=O)c1cccc(-c2csc(C(O)(c3ccccc3)C(F)(F)F)n2)c1 (configuration not stated)	HT1080 IDH1KD tx 16µM, HT1080-NT tox 23µM, KB-V1 MDR tox inconclusive, KB-3-1 tox inconclusive (no result: MCF10A rereplic, SW480 rerep)
CCOC(=O)c1cc(-c2ccccc2)sc1NC(=O)C(C)OC(=O)c1cccnc1OCC (configuration not stated)	MCF10A rereplic inconclusive, SW480 rerep 2.9µM
COc1cccc(-c2cnc3c(NC(C)=O)cc(-c4ccc(C(=O)N5CCOCC5)cc4)cn23)c1	HT1080 IDH1KD tx 21µM, HT1080-NT tox inconclusive (no result: MCF10A rereplic, SW480 rerep)
Clc1ccc(CSc2ncn(-c3ccccc3)n2)cc1	KB-V1 MDR tox 21µM
COc1cc(OC)cc(-c2c(Sc3ccccc3)c3cc(-c4ccc5c(c4)OCCO5)ccc3n2C)c1	none (no result: MCF10A rereplic, SW480 rerep)
O=C(Cn1c(=O)ccc2cc(S(=O)(=O)N3CCCC3)ccc21)Nc1ccccc1	none (no result: HT1080 IDH1KD tx, MCF10A rereplic, SW480 rerep, HT1080-NT tox)
COc1cc2c(cc1OC)[C@H](C)N(C(=O)NCc1ccccc1)CC2	HT1080 IDH1KD tx 21µM, MCF10A rereplic inconclusive, SW480 rerep inconclusive, HT1080-NT tox inconclusive, KB-V1 MDR tox inconclusive, KB-3-1 tox inconclusive
O=C(Nc1nc2ccc(S(=O)(=O)N3CCCC3)cc2s1)C1CCCCC1	HT1080 IDH1KD tx 15µM, MCF10A rereplic 10µM, SW480 rerep 7.3µM, HT1080-NT tox 21µM, KB-V1 MDR tox 3.7µM, KB-3-1 tox 2.6µM
Cc1noc(/C=C/N(C)C)c1S(=O)(=O)N1CCCC(C(=O)NCc2ccc(Cl)cc2)C1 (configuration not stated)	HT1080 IDH1KD tx inconclusive, MCF10A rereplic inconclusive, KB-V1 MDR tox inconclusive
COc1ccc2c(-c3cc4ccc(OCc5ccc(F)cc5)cc4oc3=O)cc(=O)oc2c1	MCF10A rereplic 1.84µM, KB-V1 MDR tox 8.2µM, KB-3-1 tox 7.31µM
COC(=O)c1ccccc1NC1=C/C(=N\S(=O)(=O)c2ccc(C(=O)O)cc2)c2ccccc2C1=O	HT1080 IDH1KD tx 21µM, MCF10A rereplic inconclusive, SW480 rerep 2.9µM, HT1080-NT tox 23µM, KB-V1 MDR tox 18µM, KB-3-1 tox inconclusive

Screens: PubChem, National Center for Advancing Translational Sciences (NCATS)
